High-throughput results deposited in PubChem by several laboratories.
PAX8 inh HTS: inhibitors of PAX8-driven TPO luciferase reporter, primary screen, RMG-I cells, single concentration. 360,000 tested, 1.2% active. inhibition, % at 12.6 µM. AID 652154, 2013. SteadyGlo, 24 h;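 active = mean replicate inhibition at least 60% with every replicate also reaching 60%; inconclusive = only one of the two criteria is met; inactive = mean below 60% and not all replicates reaching 60%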;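 also: luciferase light reporting Pax8 driven TPO promoter activity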
EWS-Fli inh: EWS/Fli-driven NR0B1 reporter inhibitors, primary screen, A673 cells, NR0B1 luciferase, luminescence, MLPCN library | viability-normalised | inhibition, % at 12.6 µM | 350,000 tested, 0.67% active;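 active = mean inhibition of at least 50% after viability correction, with every replicate also passing that limit; inconclusive = mean reaches 50% but only one of two replicates passes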;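 also: firefly luciferase signal divided by Alamar Blue viability fluorescence both relative to DMSO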
Shn3 3UTR inh: reduction of Shn3 3'UTR firefly luciferase signal, primary screen, Schnurri-3 inhibitor project, cell-based, Clone20 osteoblasts, set 2; Clone20 osteoblast Shn3 3'UTR firefly luciferase, 24 h; inhibition, % at 12.5 µM; 360,000 tested, 0.52% active; AID 588674, 2011;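 active = mean inhibition of at least 75% with every replicate also reaching 75%; inconclusive = mean inhibition at least 75% but some replicate below; inactive = mean inhibition below 75%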
KKLEB cytotox: cytotoxicity in KKLEB CF airway cells, primary screen, cytotoxicity control for CF NF-kB inhibitor project, cell-based, uHTS, fluorescence assay plates. KKLEB CF airway cells viability, ATPlite luminescence, overnight; stronger effect = lower value; cells stimulated with P. aeruginosa culture filtrate. activity change (cytotoxicity), % at 5 µM. 360,000 tested, 0.36% active. AID 602141, 2011;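 active = corrected activity change at or below -50% at 5 µM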
LGR2 antag: inhibitors of bursicon-induced LGR2 CRE-luciferase signal, primary screen, cell-based, HEK293, CRE-luciferase reporter, bursicon stimulation; Drosophila bursicon receptor LGR2 (rickets); bursicon-stimulated, 4 h; inhibition, % at 9.99 µM; 380,000 tested, 0.35% active; AID 720647, 2013;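 active = drop in luminescence signal, shown as inhibition above about 50% in the replicate tests, limit read from the data, passing the limit was not always enough; inconclusive = probably only some replicates passing the limit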;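 also: agonist challenge used bursicon conditioned medium at about half maximal strength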
CF NFkB block: inhibitors of PAF-induced NF-kB signaling, primary screen, cell-based, GFP fluorescence, uHTS | AID 588850, 2011 | 360,000 tested, 0.86% active | inhibition, % at 5 µM | KKLEB NF-kB-GFP reporter, GFP fluorescence overnight;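 active = at least 50% inhibition at 5 µM, scaled per plate between neutral and stimulator controls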;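 also: PAF is a Pseudomonas aeruginosa culture filtrate used as stimulus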
Large screens that a line does not name were inactive; ! = not active in a repeat. This is a sample that favours compounds with a hit; in the whole collection about 2% have one here.

O=C1/C(=C/c2cccc(Br)c2)SC(=S)N1CCC(=O)N(CCO)c1ccccc1	PAX8 inh HTS 89.8, LGR2 antag inconclusive
COc1ccc2c3c(n(C)c2c1)[C@@H](CO)N(C(=O)Nc1ccc(F)cc1)CC31CCN(S(=O)(=O)c2cccc(C)c2)CC1	PAX8 inh HTS 81 (no result: Shn3 3UTR inh, KKLEB cytotox, CF NFkB block)
Cc1ccc(-c2cc(C(=O)N3N=C(C(F)F)CC3(O)C(F)F)c3ccccc3n2)cc1C (centres undefined)	KKLEB cytotox -50.3, CF NFkB block 51.5 (no result: PAX8 inh HTS, EWS-Fli inh, LGR2 antag)
C#CCOCCOCCOCCNc1nc(N2CCN(C(=O)CCCCCCCCCCNC(=O)[C@H](CCCCN)n3cc(C[C@@H](C)CC)nn3)CC2)nc(N2CCN(C(=O)CCCCCCCCCCNC(=O)[C@@H]([C@H](C)O)n3cc(C)nn3)CC2)n1	Shn3 3UTR inh 96 (no result: PAX8 inh HTS, EWS-Fli inh, LGR2 antag)
Cn1c(C(=O)N2CCN(c3ccc(Cl)cc3)CC2)cc2c(=O)[nH]c3ccccc3c21	none (no result: PAX8 inh HTS, EWS-Fli inh, LGR2 antag)
COC(=O)c1cc(OC)c(OC)cc1NCC(=O)Nc1ccc(OC)c(OC)c1	none (no result: EWS-Fli inh)
CN(Cc1cccc(F)c1)C(=O)c1cccc(S(=O)(=O)N2CCN(Cc3ccccc3)CC2)c1	none
CC(=O)N(c1ccccc1)C1CCCC1	none
COc1ccc2c3c(n(C)c2c1)[C@H](CO)N(C(=O)Nc1ccc(F)cc1)CC31CCN(S(=O)(=O)c2cccc(C)c2)CC1	PAX8 inh HTS 89 (no result: Shn3 3UTR inh, KKLEB cytotox, CF NFkB block)
C[C@@H]1CN([C@@H](C)CO)C(=O)c2cc(NS(=O)(=O)c3ccc(F)cc3)ccc2O[C@@H](C)CCCCO[C@@H]1CN(C)C(=O)Nc1ccc(F)cc1	none (no result: Shn3 3UTR inh, KKLEB cytotox, CF NFkB block)
O=[N+]([O-])c1ccc(N2CCN(Cc3ccccc3)CC2)s1	none
COCC(=O)Nc1ccc2c(c1)[C@@H]1C[C@@H](CC(=O)NCc3ccc(-c4ccccc4)cc3)O[C@H](CO)[C@@H]1O2	none (no result: Shn3 3UTR inh, KKLEB cytotox, CF NFkB block)
CSc1ccc(COC(=O)c2cc([N+](=O)[O-])ccc2N2CCOCC2)cc1	PAX8 inh HTS 96, EWS-Fli inh 55
O=C(Nc1ccc2nc(-c3ccco3)c(-c3ccco3)nc2c1)NC1CC1	none (no result: PAX8 inh HTS, EWS-Fli inh, LGR2 antag)
C/C=C/c1ccc([C@H]2[C@H]3CN(Cc4ccccc4)CC(=O)N3[C@H]2CO)cc1	none (no result: Shn3 3UTR inh, KKLEB cytotox, CF NFkB block)
COc1ccc(CNCCNC(=O)c2nonc2N)cc1OC	none (no result: PAX8 inh HTS, EWS-Fli inh)
COc1cccc(CNC(=O)C[C@@H]2CC[C@@H](NC(=O)C3CCOCC3)[C@@H](CO)O2)c1	none (no result: Shn3 3UTR inh, KKLEB cytotox, CF NFkB block)
COC(=O)c1cccc2c1-c1ccccc1/C2=N\NC(N)=O	none
COc1ccc(-c2ccc3c(c2)[C@H]2[C@H](CCN2S(=O)(=O)c2ccc(OC)cc2)[C@H](CO)N3C)cc1	PAX8 inh HTS 95 (no result: Shn3 3UTR inh, KKLEB cytotox, CF NFkB block)
CCc1ccc(Nc2cc(C)nc3ncnn23)cc1	none
Oc1cc(-c2ccncc2)cc2cccnc12	Shn3 3UTR inh 89
COC(=O)COc1ccc(/C=N/NC(=O)CN(c2ccccc2OC)S(=O)(=O)c2ccccc2)cc1	PAX8 inh HTS 69.5
O=C(Nc1cc(C(F)(F)F)ccc1N1CCOCC1)C1=NN(c2ccccc2)C(=O)CC1	PAX8 inh HTS 80 (no result: EWS-Fli inh)
CN(C)C(=O)C[C@H]1C=C[C@H](NC(=O)C2CCOCC2)[C@H](CO)O1	none (no result: PAX8 inh HTS, Shn3 3UTR inh, KKLEB cytotox, CF NFkB block)
O=C(c1cc(-c2cccs2)on1)N1CCN(C(c2ccccc2)c2ccccc2)CC1	PAX8 inh HTS 99.1 (no result: EWS-Fli inh, LGR2 antag)
CN(C[C@H]1N[C@@H](CO)[C@@H]1c1ccc(C2=CCCC2)cc1)C(=O)c1ccccn1	PAX8 inh HTS 72 (no result: Shn3 3UTR inh, KKLEB cytotox, CF NFkB block)
COc1ccc(S(=O)(=O)Nc2ccc3c(c2)C(=O)N([C@@H](C)CO)C[C@H](C)[C@H](CN(C)Cc2ccc4c(c2)OCO4)O3)cc1	none (no result: Shn3 3UTR inh, KKLEB cytotox, CF NFkB block)
c1ccc(Cn2c(-c3ccccc3)nc3nc4ccccc4nc32)cc1	none (no result: EWS-Fli inh)
C[C@H]1CN([C@@H](C)CO)C(=O)c2cc(NC(=O)CCCN(C)C)ccc2O[C@H]1CN(C)S(=O)(=O)c1ccc(F)cc1	none (no result: Shn3 3UTR inh, KKLEB cytotox, CF NFkB block)
Cc1cc(C)c2nc(C)cc(N/N=C/c3ccc(O)cc3)c2c1	PAX8 inh HTS 94, EWS-Fli inh 67, KKLEB cytotox -81
COc1ccccc1NC(=O)N1CC[C@@H]2[C@@H](CO)N(C)c3ccc(-c4ccc(F)cc4)cc3[C@@H]21	none (no result: Shn3 3UTR inh, KKLEB cytotox, CF NFkB block)
C[C@@H]1CN([C@@H](C)CO)C(=O)Cc2cc(NC(=O)NC3CCCCC3)ccc2O[C@H]1CN(C)CC1CCCCC1	PAX8 inh HTS 67.2 (no result: Shn3 3UTR inh, KKLEB cytotox, CF NFkB block)
Cc1cc(N/N=C/c2ccc(O)cc2)c2cccc(C)c2n1	none
CC1CNCCN1S(=O)(=O)c1cccc2cnccc12 (centres undefined)	none
CC(=O)Oc1c(C)cc(Cl)cc1C(=O)Nc1ccc([N+](=O)[O-])cc1Cl	KKLEB cytotox -78.1, CF NFkB block 62.6
CN(C[C@H]1N[C@@H](CO)[C@@H]1c1ccc(C2=CCCC2)cc1)C(=O)c1ccncc1	PAX8 inh HTS 81 (no result: Shn3 3UTR inh, KKLEB cytotox, CF NFkB block)
Cc1ccc(S(=O)(=O)Nc2ccc3c(c2)C(=O)N([C@@H](C)CO)C[C@@H](C)[C@@H](CN(C)C(=O)c2ccccc2)OCCCC[C@H](C)O3)cc1	none (no result: Shn3 3UTR inh, KKLEB cytotox, CF NFkB block)
CC(=O)Nc1ccc(NC2=CC(=O)c3ccccc3C2=O)cc1	none
CC(=O)c1cccc(-c2ccnc3c2CC(C(=O)NCc2ccccc2)O3)c1 (centres undefined)	PAX8 inh HTS 83, EWS-Fli inh 63
O=C(/C=C/Nc1ccc(F)cc1F)c1cccs1	KKLEB cytotox -68, LGR2 antag 79 (no result: EWS-Fli inh)
C[C@H]1CN([C@@H](C)CO)C(=O)c2cc(NC(=O)c3ccncc3)ccc2O[C@@H]1CN(C)Cc1ccc(Oc2ccccc2)cc1	none (no result: Shn3 3UTR inh, KKLEB cytotox, CF NFkB block)
Clc1cccc(-c2nc3nc4ccccc4nc3n2Cc2ccccc2)c1	PAX8 inh HTS 84.9
Cc1cccc(-c2ccc(C3[C@@H]4CN(C(=O)Nc5ccc(F)cc5)C[C@H]3N4)cc2)c1 (some centres undefined)	PAX8 inh HTS 95! (no result: Shn3 3UTR inh, KKLEB cytotox, CF NFkB block)
CCn1c2ccccc2c2cc(Nc3cc(C)nc4ncnn34)ccc21	PAX8 inh HTS 96, EWS-Fli inh 64
CCC(=O)N(Cc1cc(=O)[nH]c2ccccc12)c1ccccc1	none
N#Cc1cccc(-c2ccc([C@H]3[C@H]4CN(C(=O)Nc5cccc(F)c5)CCCCN4[C@H]3CO)cc2)c1	none (no result: Shn3 3UTR inh, KKLEB cytotox, CF NFkB block)
C[C@H](CO)N1C[C@H](C)[C@H](CN(C)Cc2cccc(C(=O)O)c2)OCc2cnnn2CCCC1=O	none (no result: Shn3 3UTR inh, KKLEB cytotox, CF NFkB block)
CC1=CC(C)(C)N(C(=O)CCl)c2cc(C)ccc21	EWS-Fli inh 68.4
